Assay outcomes: PubChem BioAssay, National Center for Advancing Translational Sciences (NCATS)
FMDV FLuc – Primary qHTS Assay for Foot and Mouth Disease Virus Antivirals against NCGC Sytravon and CBC Compound Libraries: Firefly Luciferase Signal; FMDV antiviral cell assay, firefly luciferase signal; Potency, µM (highest dose often 57.5 µM), for the others: at the top dose activity change, negative = inhibition, actives largely listed as inhibitors; hit rate 0.23% among 120,000; AID 1745856, 2022; note: nearly all actives have a fitted effect of over 60% in size
FMDV RLuc – Primary qHTS Assay for Foot and Mouth Disease Virus Antivirals against NCGC Sytravon and CBC Compound Libraries: Renilla Luciferase Signal; FMDV replicon cells, Renilla luciferase signal; Potency, µM (doses to about 57.5 µM), without a hit: top-dose activity change, negative = inhibition, usual class: inhibitors; hit rate 0.32% among 120,000; note: nearly all actives have a fitted effect of over 55% in size
Starred values were filed as active, the others as inactive. The list is not random: actives were taken first. Their share in the collection is about 0.51%. Calls come from the whole dose curve. % is set by controls: 0 for no effect and ±100 for the full control effect; potency is the fitted concentration of half-maximal effect.

Results for CSc1nc2n(n1)C(c1ccc(O)cc1)C1=C(CC(C)(C)CC1=O)N2 (stereo not drawn) ?
FMDV FLuc: 5%; FMDV RLuc: 5%

Results for Cc1cccc(COc2ccc(CNC(=O)c3nccnc3N)cc2)c1 ?
FMDV FLuc: inconclusive; FMDV RLuc: 14µM*

What do the screens show for `O=C(/C=C/c1ccco1)N(Cc1cccs1)Cc1cccs1`?
FMDV FLuc: 24%; FMDV RLuc: 28%

What do the screens show for `CN1CCN(c2ccc(NC(=O)c3cnc4ccccc4n3)cc2)CC1`?
FMDV FLuc: 128%; FMDV RLuc: -11%

Results for CCOc1ccc(C(=O)c2ccc(Cl)cc2)cc1 ?
FMDV FLuc: 42%; FMDV RLuc: 20%

Results for COC(=O)COc1ccc2c(=O)c(Oc3ccccc3Br)c(C)oc2c1 ?
FMDV FLuc: -6%; FMDV RLuc: -9%

How did Cc1ccc(NC(=O)C2CCCCC2)cc1 do in these assays?
FMDV FLuc: 197%; FMDV RLuc: 1%

How did CCC(CO)NC(=O)c1nc(-c2cccc3[nH]ccc23)no1 (stereo not drawn) do in these assays?
FMDV FLuc: 63%; FMDV RLuc: 38%

What do the screens show for `Cc1ccc2cc(C(=O)NCc3ccc(N4CCC(C)CC4)nc3)c(C)nc2c1`?
FMDV FLuc: inconclusive; FMDV RLuc: 1µM*

How did O=c1[nH]c(=O)n(Cc2ccccc2)c2c1C(C(F)(F)F)(C(F)(F)F)N=C(c1cccs1)N2 do in these assays?
FMDV FLuc: 20µM*; FMDV RLuc: inconclusive

What do the screens show for `O=C(CCCCn1c(=O)[nH]c2ccsc2c1=O)N1CCN(c2cccc(C(F)(F)F)c2)CC1`?
FMDV FLuc: inconclusive; FMDV RLuc: 9%

What do the screens show for `Cc1nc2cc(-c3cccc(F)c3)nn2c(C)c1CCC(=O)Nc1ccc(F)c(Cl)c1`?
FMDV FLuc: 2.2µM*; FMDV RLuc: -2%

How did CCONC(=O)NCc1ccc2cc(OC)ccc2c1 do in these assays?
FMDV FLuc: 31%; FMDV RLuc: 9%

How did Cc1ccc(-n2c(-c3ccccc3)cc(C=Nc3ccc(C)cc3C)c2-c2ccccc2)cc1 do in these assays?
FMDV FLuc: 18%; FMDV RLuc: 17%

Results for C=CCOc1cccc(NC(=O)c2ccncc2)c1 ?
FMDV FLuc: 33%; FMDV RLuc: 11%

How did Cc1ccccc1C(=O)Nc1nc(-c2ccc(Br)cc2)ns1 do in these assays?
FMDV FLuc: inconclusive; FMDV RLuc: 35µM*

Results for COc1ccc(CCNCc2ccc(Cl)cc2)cc1 ?
FMDV FLuc: 2%; FMDV RLuc: 8.9µM*

Results for C=CCOc1ccc(/C=C(\C)[N+](=O)[O-])cc1OC ?
FMDV FLuc: inconclusive; FMDV RLuc: 32µM*

How did COCCn1c(N2CCN(Cc3c(Cl)cccc3Cl)CC2)nc2c1c(=O)[nH]c(=O)n2C do in these assays?
FMDV FLuc: 10%; FMDV RLuc: -6%

What do the screens show for `CC(C)(C)NC(=O)COc1ncnc2c(Cl)cc(Cl)cc12`?
FMDV FLuc: -2%; FMDV RLuc: -10%

Results for Cc1ccc(Nc2nc(Nc3ccc(F)cc3)nc3nccnc23)cc1Cl ?
FMDV FLuc: 0%; FMDV RLuc: 20%

What do the screens show for `Cc1nc2ccc(C(=O)N3CCCC3CN3CCCC3)cc2nc1C` (stereo not drawn)?
FMDV FLuc: 114%; FMDV RLuc: -11%

What do the screens show for `CC(C)c1ccc(NC(=O)c2ccc(F)c(S(=O)(=O)N3CCc4ccccc43)c2)cc1`?
FMDV FLuc: inconclusive; FMDV RLuc: -1%

What do the screens show for `O=C(Nc1ccc2ccccc2n1)c1ccc(S(=O)(=O)NC2CC2)cc1`?
FMDV FLuc: -2%; FMDV RLuc: -4%

What do the screens show for `COc1ccc(/C=C\c2onc(C)c2S(=O)(=O)N2CCC(C(=O)Nc3ccc(C)c(F)c3)CC2)cc1`?
FMDV FLuc: -10%; FMDV RLuc: -10%

Results for COc1ccc(NS(=O)(=O)c2ccc(-n3cccn3)cc2)cc1OC ?
FMDV FLuc: 8.9µM*; FMDV RLuc: inconclusive

Results for N#Cc1c(NC(=O)c2cc(=O)c3ccccc3o2)sc2c1CCCC2 ?
FMDV FLuc: 138%; FMDV RLuc: 1%

Results for CCS(=O)(=O)N1CCc2ccc(NC(=O)Nc3ccc(C)c(C)c3)cc21 ?
FMDV FLuc: inconclusive; FMDV RLuc: 4.5µM*

What do the screens show for `CCCc1ccc(C(NC(=O)CCNC(=O)C(C)(C)C)C(C)C)cc1` (stereo not drawn)?
FMDV FLuc: -9%; FMDV RLuc: -1%

Results for CCOCN(C(=O)Cn1c(C)nc2ccccc21)c1c(C)cccc1CC ?
FMDV FLuc: -5%; FMDV RLuc: -5%

Results for COc1ccc2oc(=O)cc(CN(C)Cc3ccc(C)cc3)c2c1 ?
FMDV FLuc: inconclusive; FMDV RLuc: 35µM*

What do the screens show for `CCc1ccc(OCc2nnc(SCc3cc(=O)c4ccccc4[nH]3)n2CC)cc1`?
FMDV FLuc: inconclusive; FMDV RLuc: 16µM*
